Data published in PubChem BioAssay (NCI).
Several values for one entry are separate records, joined by “and”; a condition that tells them apart may be missing. Equal values may be shown once. This is part of a sample that, as a whole, favours compounds with a hit. Of some 83,000 tested, about 20% had one in any assay.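 Single-concentration screen, 48 h exposure, 96-well plates. Endpoint: percent growth. Below 10 = active.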 Activity calls are given as the source filed them.

Assays:
Test in all cases: NCI-60 one-dose screen, 48 h (100 = growth as untreated, 0 = no growth, -100 = all killed)
Details in all cases: 10 µM unless noted
SR leukemia = tested on: SR leukemia
RPMI-8226 leukemia = tested on: RPMI-8226 leukemia
OVCAR-8 ovarian = tested on: OVCAR-8 ovarian
OVCAR-5 ovarian = tested on: OVCAR-5 ovarian
OVCAR-4 ovarian = tested on: OVCAR-4 ovarian
SK-OV-3 ovarian = tested on: SK-OV-3 ovarian
IGROV1 ovarian = tested on: IGROV1 ovarian
OVCAR-3 ovarian = tested on: OVCAR-3 ovarian
HS 578T breast = tested on: HS 578T breast
NCI/ADR-RES ovarian = tested on: NCI/ADR-RES ovarian

Measured: growth

COc1cc(/C=C2/C=C(c3ccc(C(C)(C)C)cc3)N(CCc3ccc(S(N)(=O)=O)cc3)C2=O)cc(OC)c1OC
inactive: SR leukemia 18.4% | OVCAR-8 ovarian 57.4% | OVCAR-5 ovarian 91.4% | OVCAR-4 ovarian 54.7% | SK-OV-3 ovarian 79.9% | IGROV1 ovarian 70.5% | OVCAR-3 ovarian 48.8% | HS 578T breast 69.6% | NCI/ADR-RES ovarian 71.8%
active: RPMI-8226 leukemia -5.19%

COc1cc(/C=C(/c2ccccc2)[N+](=O)[O-])c(OC)c2c1OCO2
inactive: SK-OV-3 ovarian 63% | HS 578T breast 31% | NCI/ADR-RES ovarian 10.7%
active: SR leukemia -18.9% | RPMI-8226 leukemia -19.7% | OVCAR-8 ovarian -1.64% | OVCAR-5 ovarian -36.7% | OVCAR-4 ovarian -25.9% | IGROV1 ovarian -41.8% | OVCAR-3 ovarian -97.4%

COC(=O)c1nc(-c2ccc(C)cc2)oc1Sc1ccc(C)cc1
inactive: SR leukemia 76.1% | RPMI-8226 leukemia 81.4% | OVCAR-8 ovarian 98.5% | OVCAR-5 ovarian 97.8% | OVCAR-4 ovarian 101% | SK-OV-3 ovarian 92.1% | IGROV1 ovarian 110% | OVCAR-3 ovarian 108% | HS 578T breast 108% | NCI/ADR-RES ovarian 108%

O=C1Nc2ccccc2/C1=C/c1cccn1CCCCCn1c2ccccc2c(=O)c2ccccc21
inactive: SR leukemia 76.1% | RPMI-8226 leukemia 22.1% | OVCAR-8 ovarian 45.6% | OVCAR-5 ovarian 82.6% | OVCAR-4 ovarian 57.1% | SK-OV-3 ovarian 90.4% | IGROV1 ovarian 73% | OVCAR-3 ovarian 70.9% | HS 578T breast 90.5% | NCI/ADR-RES ovarian 60.9%

O=c1c(/C=C/c2ccco2)nnc2sc(Nc3ccc(Cl)cc3)nn12
inactive: SR leukemia 96% | RPMI-8226 leukemia 101% | OVCAR-8 ovarian 101% | OVCAR-5 ovarian 97.1% | OVCAR-4 ovarian 90.7% | SK-OV-3 ovarian 86.4% | IGROV1 ovarian 68.8% | OVCAR-3 ovarian 106% | HS 578T breast 91% | NCI/ADR-RES ovarian 102%

COc1ccc(Cl)cc1Nc1nc(C(F)(F)F)ccc1C(=O)N/N=C/c1ccc(N(C)C)cc1
inactive: RPMI-8226 leukemia 108% | OVCAR-8 ovarian 99.8% | OVCAR-5 ovarian 79.5% | OVCAR-4 ovarian 87.1% | SK-OV-3 ovarian 11.8% | IGROV1 ovarian 96.4% | OVCAR-3 ovarian 147% | HS 578T breast 101% | NCI/ADR-RES ovarian 90%
active: SR leukemia 7.32%

COc1ccc(C2Nc3nc(SC)nc(N)c3N=C3c4ccccc4CCC32)cc1 (stereo not given)
inactive: SR leukemia 66% | RPMI-8226 leukemia 67.5% | OVCAR-8 ovarian 70.5% | OVCAR-5 ovarian 107% | OVCAR-4 ovarian 53.9% | SK-OV-3 ovarian 97% | IGROV1 ovarian 55.2% | OVCAR-3 ovarian 65.2% | HS 578T breast 97.1% | NCI/ADR-RES ovarian 56.2%

COc1ccc(Oc2nc(Nc3ccc(N4CCOCC4)cc3)ncc2NC(=O)c2cc(OC)cc(OC)c2)cc1
inactive: SR leukemia 34.7% | RPMI-8226 leukemia 53.2% | OVCAR-8 ovarian 92.1% | OVCAR-5 ovarian 123% | OVCAR-4 ovarian 81.3% | SK-OV-3 ovarian 102% | IGROV1 ovarian 83.8% | OVCAR-3 ovarian 83.5% | HS 578T breast 76.7% | NCI/ADR-RES ovarian 81.6%

O=C(Nc1ncc(Cc2cccc(C(F)(F)F)c2)s1)c1ccc(-n2cnnn2)cc1
inactive: SR leukemia 61.2% | RPMI-8226 leukemia 51.5% | OVCAR-8 ovarian 58.5% | OVCAR-5 ovarian 74.2% | OVCAR-4 ovarian 33.6% | SK-OV-3 ovarian 86.4% | IGROV1 ovarian 74.6% | OVCAR-3 ovarian 72.1% | HS 578T breast 79.3% | NCI/ADR-RES ovarian 35.9%

COc1cc(-c2nc(SCCC(C)C)nc(Nc3ccc(F)cc3)c2C#N)cc(OC)c1OC
active: OVCAR-4 ovarian 2.39%
inactive: SR leukemia 73.1% | RPMI-8226 leukemia 91.2% | OVCAR-8 ovarian 40.7% | OVCAR-5 ovarian 95% | SK-OV-3 ovarian 47.3% | IGROV1 ovarian 69.6% | OVCAR-3 ovarian 19.8% | HS 578T breast 50.1% | NCI/ADR-RES ovarian 77.7%

Cc1ccc(-c2nc([P+](c3ccccc3)(c3ccccc3)c3ccccc3)c(Nc3ccccc3)o2)cc1
inactive: IGROV1 ovarian 15%
active: SR leukemia -27.1% | RPMI-8226 leukemia -50.4% | OVCAR-8 ovarian -21.5% | OVCAR-5 ovarian 8.46% | OVCAR-4 ovarian -5.24% | SK-OV-3 ovarian -9.23% | OVCAR-3 ovarian -12.1% | HS 578T breast -31.1% | NCI/ADR-RES ovarian -3.38%

Cc1nn(-c2nc(-c3cc4ccccc4oc3=O)cs2)c(C)c1N=Nc1ccccc1
inactive: SR leukemia 90.4% | RPMI-8226 leukemia 101% | OVCAR-8 ovarian 106% | OVCAR-5 ovarian 106% | OVCAR-4 ovarian 102% | SK-OV-3 ovarian 110% | IGROV1 ovarian 105% | OVCAR-3 ovarian 101% | HS 578T breast 108% | NCI/ADR-RES ovarian 104%

N#Cc1ccccc1-c1ccc(Cn2c(-c3cscn3)nc3c(Cl)cccc32)cc1
inactive: SR leukemia 55.2% | RPMI-8226 leukemia 48.3% | OVCAR-8 ovarian 78.2% | OVCAR-5 ovarian 86.8% | OVCAR-4 ovarian 62% | SK-OV-3 ovarian 82.6% | IGROV1 ovarian 89.1% | OVCAR-3 ovarian 63.3% | HS 578T breast 85.5% | NCI/ADR-RES ovarian 73.3%

COc1ccc(-c2nc(Cl)c3c(C)nn(-c4ccc(F)cc4)c3n2)cc1
inactive: SR leukemia 103% | RPMI-8226 leukemia 102% | OVCAR-8 ovarian 99.2% | OVCAR-5 ovarian 110% | OVCAR-4 ovarian 107% | SK-OV-3 ovarian 102% | IGROV1 ovarian 109% | OVCAR-3 ovarian 106% | HS 578T breast 103% | NCI/ADR-RES ovarian 112%

C=C(CNCCO)[C@@H]1CC[C@]2(CO)CC[C@]3(C)[C@H](CC[C@@H]4[C@@]5(C)CCC(NCCc6ccc(O)cc6)C(C)(C)[C@@H]5CC[C@]43C)[C@@H]12 (stereo not given in full)
inactive: NCI/ADR-RES ovarian 33.4%
active: SR leukemia -50.6% | RPMI-8226 leukemia -51.3% | OVCAR-8 ovarian -76.8% | OVCAR-5 ovarian 0.392% | OVCAR-4 ovarian -27.1% | SK-OV-3 ovarian -73.2% | IGROV1 ovarian -61.5% | OVCAR-3 ovarian -64.3% | HS 578T breast -55.9%

CC(=NCc1ccccc1)c1ccc(O)cc1O
inactive: SR leukemia 93.5% | RPMI-8226 leukemia 96.6% | OVCAR-8 ovarian 103% | OVCAR-5 ovarian 104% | OVCAR-4 ovarian 101% | SK-OV-3 ovarian 103% | IGROV1 ovarian 105% | OVCAR-3 ovarian 103% | HS 578T breast 112% | NCI/ADR-RES ovarian 98.4%

CC(=O)N1N=C(c2ccc(Nc3nc(Nc4ccc(F)cc4)nc(Nc4ccc(F)cc4)n3)cc2)CC1c1ccccc1 (stereo not given)
inactive: SR leukemia 23.3% | RPMI-8226 leukemia 33.9% | OVCAR-8 ovarian 83% | OVCAR-5 ovarian 72.3% | OVCAR-4 ovarian 95.3% | SK-OV-3 ovarian 89.2% | IGROV1 ovarian 117% | OVCAR-3 ovarian 141% | HS 578T breast 94.8% | NCI/ADR-RES ovarian 72.8%

O=C(NNC(=S)Nc1ccccc1)c1ccncc1
inactive: SR leukemia 99.2% | RPMI-8226 leukemia 96.8% | OVCAR-8 ovarian 104% | OVCAR-5 ovarian 107% | OVCAR-4 ovarian 116% | SK-OV-3 ovarian 118% | IGROV1 ovarian 106% | OVCAR-3 ovarian 114% | HS 578T breast 132% | NCI/ADR-RES ovarian 105%

CC1=C2[C@@H](CC1)[C@]1(C)O[C@@](C(C)C)(C[C@H]1OC(=O)CO)[C@H]2OC(=O)C1CC1c1ccccc1 (stereo not given in full)
active: HS 578T breast -2.94%
inactive: SR leukemia 82% | RPMI-8226 leukemia 88.8% | OVCAR-8 ovarian 65.6% | OVCAR-5 ovarian 78.2% | OVCAR-4 ovarian 102% | SK-OV-3 ovarian 108% | IGROV1 ovarian 87.5% | OVCAR-3 ovarian 96.5% | NCI/ADR-RES ovarian 69%

Oc1ccccc1C=Nc1ccc(N2CCN(c3ccccc3)CC2)cc1
inactive: SR leukemia 98% | RPMI-8226 leukemia 91% | OVCAR-8 ovarian 96.9% | OVCAR-5 ovarian 109% | OVCAR-4 ovarian 91% | SK-OV-3 ovarian 64.6% | IGROV1 ovarian 103% | OVCAR-3 ovarian 100% | HS 578T breast 105% | NCI/ADR-RES ovarian 92.6%

Cc1ccc(NC(=O)N/C(N)=N/c2nc(=O)c3ccccc3s2)cc1
inactive: SR leukemia 88.1% | RPMI-8226 leukemia 101% | OVCAR-8 ovarian 101% | OVCAR-5 ovarian 102% | OVCAR-4 ovarian 99.8% | SK-OV-3 ovarian 94.5% | IGROV1 ovarian 91.9% | OVCAR-3 ovarian 100% | HS 578T breast 82.9% | NCI/ADR-RES ovarian 110%

COc1ccc(-c2ccc(-c3ccc(C(=N)N)cn3)s2)cc1Cl
inactive: SK-OV-3 ovarian 100%
active: SR leukemia 0.301% | RPMI-8226 leukemia -41.6% | OVCAR-8 ovarian -50.5% | OVCAR-5 ovarian -95.5% | OVCAR-4 ovarian -82.8% | IGROV1 ovarian -83% | OVCAR-3 ovarian -38.1% | HS 578T breast -68.5% | NCI/ADR-RES ovarian 0.998%

O=C(CN1C(=O)S/C(=C\C(Cl)=C\c2ccccc2)C1=O)NC1C=CS(=O)(=O)C1 (stereo not given)
active: SR leukemia 6.39% | RPMI-8226 leukemia 0.667% | OVCAR-8 ovarian 4.68% | IGROV1 ovarian -16.1% | OVCAR-3 ovarian -12.6%
inactive: OVCAR-5 ovarian 44.2% | OVCAR-4 ovarian 39.4% | SK-OV-3 ovarian 98.8% | HS 578T breast 51.7% | NCI/ADR-RES ovarian 24.7%

O=[N+]([O-])c1ccc(S(=O)Cc2ccccc2)c([N+](=O)[O-])c1 (stereo not given)
59.7% (inactive) and 1.6% (active): OVCAR-4 ovarian
active: SR leukemia 1.64% and -8.84%
13.9% (inactive) and -74.6% (active): OVCAR-3 ovarian
inactive: RPMI-8226 leukemia 72.8% and 27.5% | OVCAR-8 ovarian 45.8% and 94.9% | OVCAR-5 ovarian 82.4% and 93.3% | SK-OV-3 ovarian 104% and 109% | IGROV1 ovarian 89.9% and 106% | HS 578T breast 118% and 95.2% | NCI/ADR-RES ovarian 90.9% and 90.6%
